An excerpt weighted towards active compounds, which were near 2.4% of everything screened.
NadD inh: inhibitors of S. aureus NadD, primary screen, biochemical, colorimetric, uHTS; Nicotinate-nucleotide adenylyltransferase NadD (Staphylococcus aureus N315); purified NadD enzyme, colorimetric absorbance read-out; actives 0.78% (n = 360,000); AID 602399, 2012; inhibition, % at 20 µM; in the data active = inhibition above about 26%
Rpn11 block: Rpn11 (PSMD14) deubiquitinase inhibitors, primary screen, biochemical, fluorescence polarization, uHTS | 26S proteasome non-ATPase regulatory subunit 14 (Homo sapiens), O00487 | human 26S proteasome, Ub4-pepOG fluorescence polarization; 20S core pre-blocked with epoxomicin | inhibition, % at 20 µM | actives 0.59% (n = 360,000) | AID 588493, 2011;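 active = inhibition at 20 µM, scaled to each plate's controls, above about 33%, limit read from the data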
Target sequence (O00487 whole entry, looked up): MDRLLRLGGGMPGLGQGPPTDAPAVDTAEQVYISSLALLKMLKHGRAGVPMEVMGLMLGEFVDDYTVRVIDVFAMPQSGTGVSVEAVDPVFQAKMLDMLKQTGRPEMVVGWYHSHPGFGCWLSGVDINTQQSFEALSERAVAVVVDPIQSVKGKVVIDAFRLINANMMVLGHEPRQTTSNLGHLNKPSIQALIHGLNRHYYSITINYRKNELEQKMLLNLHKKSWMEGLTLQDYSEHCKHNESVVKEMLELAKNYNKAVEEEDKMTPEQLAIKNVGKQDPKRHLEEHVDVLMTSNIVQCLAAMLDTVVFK
PREPL inh: PREPL enzyme inhibitors, primary screen, biochemical, fluorescence polarization; recombinant PREPL, fluorescence polarization activity-based probe; inhibition, % at 5.96 µM; actives 0.68% (n = 320,000); in the data active = inhibition above about 43%;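 also: 0% = enzyme with DMSO and 100% = wells lacking enzyme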
PP1 inh: PP1-alpha phosphatase inhibitors, primary screen, counter-screen for PP5 inhibitor project, biochemical, fluorescence, OMFP substrate, single point. Serine/threonine-protein phosphatase PP1-alpha catalytic subunit (Homo sapiens), P62136. purified PP1alpha. inhibition, % at 6.7 µM. actives 0.9% (n = 320,000);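 active = inhibition above the mean inhibition of all tested compounds plus 3 SD, computed separately for each screening campaign, cut at about 15% in these data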
PP5 primary: PP5 phosphatase inhibitors, primary screen, biochemical, fluorescence | purified PP5c, OMFP substrate fluorescence | actives 0.18% (n = 320,000) | AID 1987, 2009 | inhibition, % at 6.7 µM;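 active = inhibition above the campaign's mean inhibition across all tested compounds plus 3 SD, cut at about 9.5% in these data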;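 also: 0% = DMSO only and 100% = 100 µM cantharidin control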
Starred values were filed as active, the others as inactive; nt = no result given.

SMILES	NadD inh	Rpn11 block	PREPL inh	PP1 inh	PP5 primary
C[C@H]1[C@H](C)CC[C@]2(C(=O)O)CC[C@]3(C)C(=CC[C@@H]4[C@@]5(C)CC[C@H](O)C(C)(C)[C@@H]5CC[C@]43C)[C@H]12	47.4*	-7.0	-2.5	0.1	1.4
NC(=O)c1c(NC(=O)c2ccc(S(=O)(=O)N3CCOCC3)cc2)sc2c1CCCCC2	-9.3	2.8	-5.2	1.3	3.4
Cc1ccc2nc(COC(=O)c3cccnc3Cl)cc(=O)n2c1	-4.0	-1.7	nt	nt	nt
CN(C)S(=O)(=O)c1ccc(-c2csc(N/N=C/c3ccc(O)cc3)n2)cc1	37.9*	7.7	16.5	-0.1	1.6
COc1ccc2[nH]c3c(N4CC(C)OC(C)C4)ncnc3c2c1 (centres undefined)	nt	nt	-1.2	5.6	1.9
O=c1cc(O)c2sc3nc(-c4cccnc4)cc(C(F)(F)F)c3c2[nH]1	3.2	32.3	0.2	17.5*	2.8
Cc1ccc(NC(=O)COC(=O)c2cccc3c2C(=O)c2ccccc2C3=O)c(C)c1	-2.3	-3.1	25.9	-1.4	2.6
COc1ccc(-c2coc3c(C(=O)NCc4ccc(C(F)(F)F)cc4)cccc23)c(C)c1	-4.6	0.5	nt	nt	nt
O=C(c1cc2ccccc2o1)N(Cc1nnc(-c2ccccc2Cl)o1)C1CC1	-9.8	-2.8	-35.1	15.3*	-1.1
COc1ccc(/C=C/C(=O)NC(=S)NNC(=O)Cc2cccs2)cc1	8.0	17.6	-1.4	19.6*	0.2
COc1cccc2c1C(=O)c1c(O)c3c(c(O)c1C2=O)CC(O)(C(=O)CO)CC3OC1CC(N(C)C)C(O)C(C)O1 (centres undefined)	33.0*	-69.1	nt	nt	nt
Cc1sc(-n2c(C)cc(/C=C3\SC(=S)NC3=O)c2C)c(C#N)c1C	24.6*	nt	-2.8	12.1	0.5
O=C(Nc1ccccc1C(F)(F)F)c1cc(-c2ccccc2O)on1	-1.3	2.8	-4.7	16.1*	1.1
Cc1cccc(/C=C/C(=O)c2cc(Br)ccc(=O)c2O)c1	29.5	14.5	6.6	17.5*	0.6
COc1ccc(/C=C2\SC(=S)N(CC(=O)NC3C=CS(=O)(=O)C3)C2=O)cc1 (centres undefined)	13.5	6.2	28.1	15.8*	0.5
COc1ccccc1C(=O)NCCC(=O)NNC(=O)Cn1ccc(C(F)(F)F)n1	-4.4	4.2	8.3	-2.1	-1.5
C/C(=N\NC(=O)c1nnn(-c2nonc2N)c1CN(C)c1ccccc1)c1cccnc1	2.8	-12.6	5.5	-3.0	-0.3
Nc1ccc(NC(=O)c2ccc(C(=O)Nc3ccc(N)cc3)cc2)cc1	8.7	15.7	0.8	16.4*	0.6
Cc1c(C(=O)Nc2nc(-c3ccccn3)cs2)oc2ccccc12	29.3	41.7*	3.7	16.1*	1.7
Cc1ccc(C(=O)C2=C(O)C(=O)N(Cc3cccnc3)C2c2ccc(Br)cc2)o1 (centres undefined)	17.6	1.1	3.0	18.7*	2.8
O=C(Nc1nc(-c2ccccn2)cs1)C1CCCC1	2.1	5.1	-4.7	11.5	-0.9
Cc1ccc(SCc2nc3ccccc3n2CC(=O)Nc2ccccc2)cc1	1.9	8.5	53.0*	1.2	3.7
Cc1ccc(C)n1Cc1ccc(C(=O)O)cc1	3.3	29.4	4.8	18.3*	1.5
O=C1NN(c2ccccc2)C(=O)/C1=C\c1cccn1-c1ccc(Cl)c([N+](=O)[O-])c1	41.7*	-4.4	-0.7	3.8	0.3
CCCN(CCC)CCNC(=O)C1CCN(Cc2nc(-c3ccc(Cl)cc3)oc2C)CC1	-5.6	7.0	45.1*	-2.6	0.5
SMILES	NadD inh	Rpn11 block	PREPL inh	PP1 inh	PP5 primary
O=C1C=CC2=C3c4cc(O)c(O)cc4CC3(O)COC2=C1O (centres undefined)	47.6*	nt	nt	nt	nt
O=C(N/N=C/c1ccc([N+](=O)[O-])o1)c1cc(-c2ccncc2)nc2ccccc12	16.7	-7.8	3.6	3.9	1.2
Cc1ccc(C(=O)O)cc1-c1ccc(/C=C2\SC(=O)N(CC(=O)Nc3ccccc3)C2=O)o1	33.8*	19.8	2.6	0.0	0.2
O=C(NCc1ccncc1)C1Cc2c(-c3ccccc3Oc3ccccc3)ccnc2O1 (centres undefined)	-4.7	-2.9	nt	nt	nt
COc1ccc(Oc2nc(-c3ccccn3)nc3ccccc23)cc1	11.8	-0.8	-1.1	15.0	-1.5
Cc1nc(NC(=O)c2ccccc2)sc1-c1csc(NCc2ccco2)n1	46.9*	45.1*	23.9	3.7	2.3
O=C(Nc1ccc(F)c(Cl)c1)[C@@H]1O[C@H](CO)[C@H](O)[C@H](O)[C@H]1O	-0.3	-4.8	nt	nt	nt
O=C(CNC(=O)/C=C/c1ccco1)N=Nc1c(O)[nH]c2ccccc12	33.8*	38.3	8.0	8.0	0.4
O=C(c1c(F)cccc1F)N1CCCC(c2nc(-c3ccc(F)cc3)no2)C1 (centres undefined)	-2.0	-5.9	-10.9	3.9	1.2
O=C(CSc1nnc(COc2ccc(F)cc2)o1)N1c2ccccc2CCc2ccccc21	-9.2	11.4	10.2	3.3	2.8
O=C(N/N=C/c1ccc(Cl)c([N+](=O)[O-])c1)c1cc(-c2ccccc2)nc2ccccc12	18.8	-2.0	-10.1	-3.1	0.1
Cc1c(C(=O)N2CCN(c3ccccc3)CC2)sc2ncnc(N3CCC(C)CC3)c12	nt	nt	-100.9	-1.1	0.1
CNc1cccc(-c2ccc(N3CCN(C)CC3)nc2)n1	-2.4	1.5	nt	nt	nt
CCOC(=O)CC(=O)CSc1nc(-c2ccccc2)cc(-c2ccccc2)c1C#N	0.2	34.4	7.4	16.7*	0.6
COc1cc(/C=C/c2cc(C(F)(F)F)[nH]c(=O)n2)cc(OC)c1OC	2.3	-1.5	nt	nt	nt
O=C(NCc1ccco1)C(c1cccs1)N(Cc1ccccc1)C(=O)Cn1nnc2ccccc21 (centres undefined)	-6.3	-1.2	-15.2	0.5	2.5
Cc1cccc(OCC(=O)Nc2ccc3c(c2)nc(CCN2CCN(c4ccccn4)CC2)n3C)c1	4.8	-1.7	32.0	1.9	-1.8
CC(C)Oc1ccc2ccccc2c1CNC[C@H]1O[C@@H](n2cnc(C(N)=O)n2)[C@H](O)[C@@H]1O	-3.3	-0.3	nt	nt	nt
O=C1Nc2cc(C(=O)NCCCN3CCCC3)ccc2S/C1=C/c1ccccc1F	3.7	-6.3	-4.5	2.0	-0.8
CN1CCc2c(sc(NC(=O)c3ccc(S(=O)(=O)N4CCCCCC4)cc3)c2C(N)=O)C1	-5.5	61.8*	4.3	14.7	3.5
O=C(O)c1cccc(NC(=S)N/N=C/c2cccc(O)c2)c1	0.1	-1.5	1.5	-0.6	1.1
